Screening results (PubChem)
This is one part of a sample in which hits are shown more often than they occur.
Pf Dd2 inh: blocks in vitro growth of P. falciparum Dd2. hit rate 4.3% among 120,000. Potency, µM (top dose mostly 28.9 µM), hits mostly inhibitors. P. falciparum Dd2 growth, SYBR Green, 72 h; active = well fitted inhibition curve with a large enough effect; note: nearly all actives have a fitted effect of over 65% in size
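Readout: SYBR Green fluorescence, 485 nm excitation, 535 nm emission, after ~16 h lysis at 37C. Before that, Dd2-infected red cells (2.5% hematocrit) grew 72 h with compound, 29 uM top final concentration.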
A number is an active result; [ ] = remark or other dose.

`CCOc1ccccc1N1CC(c2nc3ccccc3n2Cc2c(C)cc(C)cc2C)CC1=O` (stereo not drawn) gave Pf Dd2 inh inactive.
CN1C(=O)COC[C@@H]1[C@H](O)c1ccc(NS(=O)(=O)c2ccc(F)cc2)cc1 was read as Pf Dd2 inh inactive.
For CCCc1ccc(-c2ccc(C(=O)Oc3ccc(Br)cc3)cc2)nc1 the results were Pf Dd2 inh inactive.
Screening COc1cccc(CN2C[C@@H]3C(=O)N(CCN4CCc5ccccc5C4)C(=O)[C@@H]3C2)c1OC returned Pf Dd2 inh 7.1µM.
`C1=C(c2cc(-c3cccc4[nH]ccc34)cn3cncc23)CCOC1` gave Pf Dd2 inh inactive.
`O=C(c1cccc(Cl)c1)N1CCC(c2nn(-c3ccccc3)c(=O)[nH]2)CC1` gave Pf Dd2 inh inactive.
For COc1cc2nc(Nc3cccc(C)c3)nc(N)c2cc1OC the results were Pf Dd2 inh 2.51µM.
Screening Cn1nc2cccc(S(=O)(=O)N[C@H](c3ccccn3)C3CC(O)C3)c2n1 (stereo partly drawn) returned Pf Dd2 inh inactive.
For COc1ccc(-c2nc3c(c(=O)[nH]2)CCN(C(=O)Nc2ccc4c(c2)CCC4)C3)cc1 the results were Pf Dd2 inh inactive.
CN(C)C(=O)N(C)C1CCc2ccccc2C1 (stereo not drawn) was read as Pf Dd2 inh inactive.
`COCCN1Cc2cccc(C(=O)Nc3ccc(C)c(F)c3)c2C1=O` gave Pf Dd2 inh inactive.
For O=C(N[C@@H]1CN(C(=O)C2CC=CC2)CC[C@@H]1CO)C1CC1 the results were Pf Dd2 inh inactive.
Screening COc1ccc(-c2cc(N3CCC(NC(=O)Cc4ccc(Cl)cc4)CC3)n[nH]2)cc1 returned Pf Dd2 inh inactive.
Screening COc1cc(NC(=O)Cn2ccn(Cc3ccccc3OC)c(=O)c2=O)cc(OC)c1 returned Pf Dd2 inh inactive.
Screening COc1cccc(CN2Cc3c(CN(C)Cc4ccccc4)nnn3CCC2=O)c1 returned Pf Dd2 inh 10µM.
`Cn1ncc(N2CCC(C(=O)NCC3CCN(Cc4ccc(F)cc4)CC3)C2)cc1=O` (stereo not drawn) gave Pf Dd2 inh inactive.
Screening COc1ccccc1NC(=O)CCn1c(=O)oc2cc(Cl)ccc21 returned Pf Dd2 inh inactive[5.79 µM].
Screening O=C1CCN(C2CCOCC2)CCCC(c2nc(-c3cccnc3)no2)CCN1 (stereo not drawn) returned Pf Dd2 inh inactive.
Cc1cc(Nc2cccc(C(F)(F)F)c2)nc2ccc(NC(=O)c3ccc(N(C)C)cc3)cc12 was read as Pf Dd2 inh 2.8µM.
Cc1cccc(N(C)C(=O)Cn2c(=O)n(-c3ccc(F)cc3)c(=O)c3c2cc(C)n3C)c1 was read as Pf Dd2 inh inactive.
COc1ccc(-c2cc(N3CCCC3)nc(N)n2)c2ccc(C)nc12 was read as Pf Dd2 inh inactive.
Screening Cc1oc(-c2ccccc2F)nc1Cn1c(SCc2ccccc2F)nc2ccncc21 returned Pf Dd2 inh inactive.
For COc1ccc(-c2noc(CCCC(=O)N3CCC(c4nc(C5CCOCC5)no4)C3)n2)cc1OC (stereo not drawn) the results were Pf Dd2 inh inactive.
Screening CCOc1ccc(CCNc2ncnc3onc(-c4ccc(Cl)cc4)c23)cc1OCC returned Pf Dd2 inh inactive.
Screening CCCCOc1ccc(CNC(=O)c2ccc(NC(=O)N3CCCCc4ccccc43)cc2)cc1 returned Pf Dd2 inh inactive.
COc1ccc(C(=O)N[C@@H]2CCC[C@@H]2C(=O)N2CCN(c3cc(C)ccc3C)CC2)cn1 was read as Pf Dd2 inh 10µM.
Screening CCCc1nnc([C@H]2CCN(Cc3ccc(C)o3)C2)o1 returned Pf Dd2 inh inactive.
COc1ccc(CC(=O)NC2CCN(c3cc(-c4ccc(Cl)cc4)[nH]n3)C2)cc1OC (stereo not drawn) was read as Pf Dd2 inh 7.9µM.
CCc1nncn1C1CCN(S(=O)(=O)c2ccc(OC)cc2)CC1 was read as Pf Dd2 inh inactive.
CCC(C)NC(=O)CSc1nc2c(sc3ccccc32)c(=O)n1CCc1ccccc1 (stereo not drawn) was read as Pf Dd2 inh inactive.
CCc1ccc(N(CC)C(=O)c2sc3nc4n(c(=O)c3c2C)CCCC4)cc1 was read as Pf Dd2 inh 11.2µM.
`Cc1ccc(CCNC(=O)Cn2c(-c3cccs3)cc3ccccc32)cc1` gave Pf Dd2 inh 12.6µM.
COC(=O)CNC(=O)c1cc(-c2ccc(Cl)cc2Cl)c2nncn2n1 was read as Pf Dd2 inh inactive.
`COc1ccc(NC(=O)CCS(=O)(=O)c2cc(Br)cc3c2N(C(C)=O)CC3)c(OC)c1` gave Pf Dd2 inh inactive.
For CCc1noc(CC2CCOC3(CCN(S(=O)(=O)c4cc(F)ccc4C)CC3)C2)n1 (stereo not drawn) the results were Pf Dd2 inh inactive.
`CCc1ccccc1NC(=O)c1ccc(F)c(S(=O)(=O)N2CCN(c3ccccc3OC)CC2)c1` gave Pf Dd2 inh inactive.
`Cn1cnnc1-c1nn(C)c2c1CN(C(=O)c1n[nH]c(=O)c3ccccc13)CC2` gave Pf Dd2 inh inactive.
`Cc1nc2ccn(Cc3ccccc3)c(=O)c2cc1C(=O)N1CCN(c2ccc(F)cc2)CC1` gave Pf Dd2 inh inactive.
CCOc1ccc(S(=O)(=O)c2cn(Cc3cc(C)ccc3C)c3ccc(OCC)cc3c2=O)cc1 was read as Pf Dd2 inh 10µM.
Screening Cc1c(CNC2CCCCCC2)c(C(=O)O)c(C)n1Cc1ccc(F)cc1 returned Pf Dd2 inh inactive[5.79 µM].
For O=C(C1COc2ccccc2O1)N(Cc1cccnc1)c1nc2c(F)cccc2s1 (stereo not drawn) the results were Pf Dd2 inh inactive.
For CCCC(=O)N1CC(c2nc(C)no2)C2(CCOCC2)C1 (stereo not drawn) the results were Pf Dd2 inh inactive.
`Cc1ccc(CNc2nc3c(c(=O)n(C)c(=O)n3C)n2Cc2ccc(Cl)cc2)cc1` gave Pf Dd2 inh inactive.
Screening CCN1C(=O)c2ccccc2Sc2ccc(NC(=O)Cc3ccc(OC)c(OC)c3)cc21 returned Pf Dd2 inh inactive.
Screening Cc1ccc(CN2CCC(C3CCN(S(C)(=O)=O)CC3)C2)o1 (stereo not drawn) returned Pf Dd2 inh inactive.
`O=c1cc(-c2ccccn2)oc2c(NC3CCOCC3)nccc12` gave Pf Dd2 inh inactive.
For O=C(NCCN1CCCCC1)C1Cn2cccc2C(=O)N1Cc1cccnc1 (stereo not drawn) the results were Pf Dd2 inh inactive.
`COc1ccc(NC(=O)CSc2cc(-c3ccccc3)nc(C)n2)cc1` gave Pf Dd2 inh inactive.
Screening O=C(COc1ccccc1)NC1CCCc2c1[nH]c1ccccc21 (stereo not drawn) returned Pf Dd2 inh inactive.
For O=C(C1CCC1)N1CCC2(CC1)CC(N(Cc1ccc(F)cc1)C1CC1)CCO2 (stereo not drawn) the results were Pf Dd2 inh inactive.
`Cc1ccc(NC(=O)Cn2nc(C)c3nn(-c4ccc(Cl)cc4)c(C)c3c2=O)cc1C` gave Pf Dd2 inh inactive.
`O=C([C@@H]1C[C@H](F)CN1C(=O)NCc1cccc(F)c1)N1CCCCC1` gave Pf Dd2 inh inactive.
For CC1CCN([C@@H]2[C@H](O)[C@H](CO)O[C@@H]2CNS(=O)(=O)c2ccc(Cl)cc2)CC1 the results were Pf Dd2 inh inactive.
COc1ccc(CN2CCOC[C@H](Oc3ccc(C(F)(F)F)cn3)C2)cc1 was read as Pf Dd2 inh inactive.
Cc1ccc(NC(=O)N2CCN(c3nnnn3-c3cccc(C(F)(F)F)c3)CC2)cc1F was read as Pf Dd2 inh 7.9µM.
